Measurements reported in PubChem BioAssay (NCI).
This is part of a sample that, as a whole, favours compounds with a hit. Of some 83,000 tested, about 20% had one in any assay.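 Cells were grown in 96-well plates and exposed to the test compound at a single concentration for 48 hours; results are reported as percent growth, with values below 10 considered active.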 Values without a mark were called inactive. Active and inactive are the calls of the source.

Key:
Assay in all cases: NCI-60 one-dose screen, 48 h (100 = growth as untreated, 0 = no growth, -100 = all killed)
SR leukemia = settings: 10 µM unless noted
RPMI-8226 leukemia = settings: 10 µM unless noted
OVCAR-8 ovarian = settings: 10 µM unless noted
OVCAR-5 ovarian = settings: 10 µM unless noted
OVCAR-4 ovarian = settings: 10 µM
SK-OV-3 ovarian = settings: 10 µM unless noted
IGROV1 ovarian = settings: 10 µM unless noted
OVCAR-3 ovarian = settings: 10 µM unless noted
HS 578T breast = settings: 10 µM unless noted
NCI/ADR-RES ovarian = settings: 10 µM unless noted
T-47D breast = settings: 10 µM unless noted
MDA-MB-435 melanoma = settings: 10 µM unless noted
SW-620 colon = settings: 10 µM unless noted
HCT-116 colon = settings: 10 µM unless noted
HCC-2998 colon = settings: 10 µM unless noted
KM12 colon = settings: 10 µM unless noted
BT-549 breast = settings: 10 µM unless noted
MCF7 breast = settings: 10 µM unless noted

CC1(C)OC2[C@@H](CNC(=O)NC(=O)NC(=O)CI)O[C@@H](n3cnc4c(NC(=O)Nc5ccccc5)ncnc43)[C@H]2O1 (stereo partly drawn)
growth (SR leukemia): -50.8% (active)
growth (RPMI-8226 leukemia): 64.2%
growth (OVCAR-8 ovarian): 75.9%
growth (OVCAR-5 ovarian): 93%
growth (OVCAR-4 ovarian): 73.5%
growth (SK-OV-3 ovarian): 105%
growth (IGROV1 ovarian): 15.5%
growth (OVCAR-3 ovarian): -32.6% (active)
growth (HS 578T breast): 98.7%
growth (NCI/ADR-RES ovarian): 84.6%
growth (T-47D breast): 49%
growth (MDA-MB-435 melanoma): 83.8%
growth (SW-620 colon): -41.9% (active)
growth (HCT-116 colon): 51.2%
growth (HCC-2998 colon): 94%
growth (KM12 colon): 84.2%

CC(C)CCNCC(C)(C)O
growth (SR leukemia): 97.9%
growth (RPMI-8226 leukemia): 120%
growth (OVCAR-8 ovarian): 99.4%
growth (OVCAR-5 ovarian): 101%
growth (OVCAR-4 ovarian): 115%
growth (SK-OV-3 ovarian): 110%
growth (IGROV1 ovarian): 118%
growth (OVCAR-3 ovarian): 119%
growth (HS 578T breast): 118%
growth (NCI/ADR-RES ovarian): 118%
growth (BT-549 breast): 110%
growth (MDA-MB-435 melanoma): 112%
growth (SW-620 colon): 109%
growth (MCF7 breast): 109%
growth (HCT-116 colon): 109%
growth (HCC-2998 colon): 109%
growth (KM12 colon): 116%

Cn1cc(-c2noc(-c3cn(C)c4ncc(F)cc34)n2)c2cc(Br)ccc21
growth (SR leukemia): 37.1%
growth (RPMI-8226 leukemia): 87.9%
growth (OVCAR-8 ovarian): 55.2%
growth (OVCAR-5 ovarian): 64.4%
growth (OVCAR-4 ovarian): -40.3% (active)
growth (SK-OV-3 ovarian): 84.4%
growth (IGROV1 ovarian): 73.3%
growth (OVCAR-3 ovarian): 38.5%
growth (HS 578T breast): 58.7%
growth (NCI/ADR-RES ovarian): 61.5%
growth (T-47D breast): 25.2%
growth (SW-620 colon): 57.3%
growth (MCF7 breast): 51.8%
growth (HCT-116 colon): 32.7%
growth (HCC-2998 colon): 107%
growth (KM12 colon): 58.1%

CSc1nc(=S)c2nc(SC)n(-c3ccccc3)c2[nH]1
growth (SR leukemia): 104%
growth (RPMI-8226 leukemia): 90.7%
growth (OVCAR-8 ovarian): 100%
growth (OVCAR-5 ovarian): 104%
growth (OVCAR-4 ovarian): 104%
growth (SK-OV-3 ovarian): 96.4%
growth (IGROV1 ovarian): 101%
growth (OVCAR-3 ovarian): 105%
growth (HS 578T breast): 92.3%
growth (NCI/ADR-RES ovarian): 101%
growth (BT-549 breast): 104%
growth (MDA-MB-435 melanoma): 103%
growth (SW-620 colon): 97.1%
growth (MCF7 breast): 90.7%
growth (HCT-116 colon): 93.1%
growth (HCC-2998 colon): 115%

Cn1cc(-c2noc(-c3cn(C)c4ncc(F)cc34)n2)c2ccccc21
growth (SR leukemia): 69.1%
growth (RPMI-8226 leukemia): 78.2%
growth (OVCAR-8 ovarian): 40%
growth (OVCAR-5 ovarian): 75.1%
growth (OVCAR-4 ovarian): -29.4% (active)
growth (SK-OV-3 ovarian): 7.74% (active)
growth (IGROV1 ovarian): 45%
growth (OVCAR-3 ovarian): 32.5%
growth (HS 578T breast): 30.9%
growth (NCI/ADR-RES ovarian): 58.2%
growth (T-47D breast): 42.3%
growth (MDA-MB-435 melanoma): 72.8%
growth (SW-620 colon): 56.1%
growth (MCF7 breast): 34.1%
growth (HCT-116 colon): 27%
growth (HCC-2998 colon): 86.6%
growth (KM12 colon): 62.7%

O=C(CSc1nccc(Nc2ccc(S(=O)(=O)Nc3ccccn3)cc2)n1)c1ccc(Cl)cc1
growth (SR leukemia): 75.5%
growth (RPMI-8226 leukemia): 71.3%
growth (OVCAR-8 ovarian): 84.2%
growth (OVCAR-5 ovarian): 111%
growth (OVCAR-4 ovarian): 80.2%
growth (SK-OV-3 ovarian): 95.4%
growth (IGROV1 ovarian): 77.9%
growth (OVCAR-3 ovarian): 95.8%
growth (HS 578T breast): 89.1%
growth (NCI/ADR-RES ovarian): 103%
growth (MDA-MB-435 melanoma): 118%
growth (SW-620 colon): 105%
growth (MCF7 breast): 91.4%
growth (HCT-116 colon): 92.2%
growth (HCC-2998 colon): 106%
growth (KM12 colon): 97.6%

O=C1/C(=C/c2cccc(OCc3ccccc3)c2)Oc2cc(OCCN3CCCCC3)ccc21
growth (SR leukemia): -20.5% (active)
growth (RPMI-8226 leukemia): 20.8%
growth (OVCAR-8 ovarian): 92%
growth (OVCAR-5 ovarian): 81.4%
growth (OVCAR-4 ovarian): 86.2%
growth (SK-OV-3 ovarian): 121%
growth (IGROV1 ovarian): 71.5%
growth (OVCAR-3 ovarian): 86.3%
growth (NCI/ADR-RES ovarian): 82.7%
growth (T-47D breast): 89.9%
growth (BT-549 breast): 75.6%
growth (MDA-MB-435 melanoma): 85.4%
growth (SW-620 colon): 67.3%
growth (MCF7 breast): 50.7%
growth (HCT-116 colon): 52.8%
growth (HCC-2998 colon): 93.3%
growth (KM12 colon): 67.9%

C=CCCC1(C)NC(=O)NC1=O (stereo not drawn)
growth (SR leukemia): 94.4%
growth (RPMI-8226 leukemia): 104%
growth (OVCAR-8 ovarian): 102%
growth (OVCAR-5 ovarian): 102%
growth (OVCAR-4 ovarian): 99.4%
growth (SK-OV-3 ovarian): 94.6%
growth (IGROV1 ovarian): 115%
growth (OVCAR-3 ovarian): 106%
growth (HS 578T breast): 105%
growth (NCI/ADR-RES ovarian): 103%
growth (BT-549 breast): 100%
growth (MDA-MB-435 melanoma): 99.4%
growth (SW-620 colon): 102%
growth (HCT-116 colon): 96.6%
growth (HCC-2998 colon): 104%

Brc1ccc(-c2nnc3c4[nH]ccc4ncn23)cc1
growth (SR leukemia): 82.1%
growth (RPMI-8226 leukemia): 84.4%
growth (OVCAR-8 ovarian): 95.3%
growth (OVCAR-5 ovarian): 113%
growth (OVCAR-4 ovarian): 91.1%
growth (SK-OV-3 ovarian): 93.2%
growth (IGROV1 ovarian): 69.6%
growth (OVCAR-3 ovarian): 85.7%
growth (HS 578T breast): 93.6%
growth (T-47D breast): 57.6%
growth (MDA-MB-435 melanoma): 97.8%
growth (SW-620 colon): 94%
growth (MCF7 breast): 75.8%
growth (HCT-116 colon): 86.4%
growth (HCC-2998 colon): 96.6%
growth (KM12 colon): 73.4%

CCCCCN(CCCCC)CCCCCCCCN1CCCc2ccccc21
growth (SR leukemia): 21.5%
growth (RPMI-8226 leukemia): 84.1%
growth (OVCAR-8 ovarian): 89.1%
growth (OVCAR-5 ovarian): 107%
growth (OVCAR-4 ovarian): 95.9%
growth (SK-OV-3 ovarian): 106%
growth (IGROV1 ovarian): 76.4%
growth (OVCAR-3 ovarian): 72.1%
growth (NCI/ADR-RES ovarian): 92.2%
growth (T-47D breast): 108%
growth (BT-549 breast): 88.6%
growth (MDA-MB-435 melanoma): 87.9%
growth (SW-620 colon): 82.8%
growth (MCF7 breast): 101%
growth (HCT-116 colon): 64.8%
growth (HCC-2998 colon): 74.8%
growth (KM12 colon): 73.4%
